Source: PubChem BioAssay AID493170 (National Center for Advancing Translational Sciences (NCATS), 2011)
Records with an inconclusive call do not appear. The source made the active and inactive calls. Calls come from the whole dose curve; as a rule, active = well fitted inhibition curve with a large enough effect; inconclusive = small, poorly fitted or top-dose-only effect, or effect the other way; inactive = flat fitted curve, though single readings scatter.

Target: Ubiquitin carboxyl-terminal hydrolase 2 (Homo sapiens) (UniProt O75604)
Test: Ub-rhodamine 110 based assay for inhibitors Ubiquitin-specific Protease USP2a; note: nearly all actives have a fitted effect of over 50% in size
Conditions: USP2a Ub-rhodamine110 cleavage, fluorescence; series mostly up to 38.3 µM; activity change, negative = inhibition: at the top concentration
In short: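 Kinetic fluorescence (485/531 nm) read each minute over 7 min after adding Ub-Rhod110 (150 nM final) to USP2a (5 nM final). The enzyme had 30 min RT exposure to compounds beforehand in Tris pH 8.0 buffer with CaCl2, CHAPS and beta-ME.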
% is set by controls: 0 for no effect and ±100 for the full control effect; potency is the fitted concentration of half-maximal effect.

Chain of Ubiquitin carboxyl-terminal hydrolase 2 (Homo sapiens) (O75604 whole entry, looked up): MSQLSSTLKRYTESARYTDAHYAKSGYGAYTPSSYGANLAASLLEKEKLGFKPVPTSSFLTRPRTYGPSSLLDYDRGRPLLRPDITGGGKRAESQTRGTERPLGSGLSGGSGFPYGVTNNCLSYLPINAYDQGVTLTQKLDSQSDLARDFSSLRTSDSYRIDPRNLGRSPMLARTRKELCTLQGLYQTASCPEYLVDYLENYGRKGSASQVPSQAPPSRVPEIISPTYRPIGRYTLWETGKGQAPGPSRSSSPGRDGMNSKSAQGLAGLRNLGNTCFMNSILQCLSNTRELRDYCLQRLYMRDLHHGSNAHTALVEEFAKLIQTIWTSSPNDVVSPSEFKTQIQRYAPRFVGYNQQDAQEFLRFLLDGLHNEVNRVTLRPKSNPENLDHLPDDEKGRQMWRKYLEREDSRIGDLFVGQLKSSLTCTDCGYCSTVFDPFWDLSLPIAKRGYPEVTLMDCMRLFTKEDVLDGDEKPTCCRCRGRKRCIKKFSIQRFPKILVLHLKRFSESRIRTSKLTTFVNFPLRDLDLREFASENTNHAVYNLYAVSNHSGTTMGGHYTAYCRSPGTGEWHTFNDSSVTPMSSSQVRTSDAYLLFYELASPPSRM

Structure (SMILES) | activity change, negative = inhibition | Potency
COc1cc2cc(CN(CCN3CCCC3)C(=O)Nc3ccc(F)cc3)c(=O)[nH]c2cc1OC | -12.5% (inactive) | –
Oc1ccccc1/C=N/Nc1ncc(Br)cn1 | 1.75% (inactive) | –
O=C(/C=C\c1ccco1)c1ccc(NC(=O)c2ccco2)cc1 | – | 10 µM (active)
Cc1nn(CC(=O)Nc2cccc(S(N)(=O)=O)c2)c(C)c1[N+](=O)[O-] | -4.84% (inactive) | –
COc1ccc(C(=O)N/C(=C\c2cccs2)C(=O)N2CCN(C)CC2)cc1OC | -5.24% (inactive) | –
CC(C)Cn1c(SCC(N)=O)nnc1-c1cccc(S(=O)(=O)N2CCOCC2)c1 | -7.07% (inactive) | –
COC(=O)c1cc2sc(Cl)cc2n1Cc1nc(-c2ccccc2)oc1C | 0.719% (inactive) | –
O=C(O)c1cccc(S(=O)(=O)NNc2ccccc2C(F)(F)F)c1 | -7.76% (inactive) | –
C#CCOCCOCCOCCNc1nc(N2CCN(C(=O)CCCCCCCCCCNC(=O)[C@@H](CCSC)n3cc(CCO)nn3)CC2)nc(N2CCN(C(=O)CCCCCCCCCCNC(=O)[C@H](CCCN=C(N)N)n3cc(C[C@@H](C)CC)nn3)CC2)n1 | – | 10 µM (active)
CC(C)(C)C1CCc2nc(NC(=O)Cc3cn4ccsc4n3)sc2C1 (stereo not given) | -15.6% (inactive) | –
C#CCOCCOCCOCCNc1nc(N2CCN(C(=O)CCCCCCCCCCNC(=O)Cn3cc(CCCCCN)nn3)CC2)nc(N2CCN(C(=O)CCCCCCCCCCNC(=O)[C@H](CO)n3cc(CCCCCN)nn3)CC2)n1 | -12.4% (inactive) | –
N#Cc1c(NC(=O)CSc2ncnc3sccc23)oc(-c2ccco2)c1-c1ccco1 | – | 3.98 µM (active)
C=CCn1c(N)c(C(=O)NCc2cccnc2)sc1=S | 4.72% (inactive) | –
COc1cccc(NC(=O)CSc2nncn2-c2ccccn2)c1 | -6.25% (inactive) | –
COc1cccc(NC(=O)Cc2ccccc2)c1 | 1.85% (inactive) | –
Nc1c(C(=O)Nc2ccc(Cl)cc2)oc2ccccc12 | -19.9% (inactive) | –
Cc1ccc(C(=O)NCCNS(=O)(=O)c2ccccc2)cc1 | -7.92% (inactive) | –
O=C(CCN1C(=O)/C(=C\c2ccco2)SC1=S)Nc1ccc(C(=O)O)c(O)c1 | – | 7.94 µM (active)
Cc1noc(/C=C/c2ccco2)c1S(=O)(=O)N1CCC(C(=O)N2CCc3ccccc3C2)CC1 | – | 7.94 µM (active)
Cn1c(C(=O)N2CCN(Cc3ccc4c(c3)OCO4)CC2)cc2sccc21 | 5.73% (inactive) | –

Structure (SMILES) | activity change, negative = inhibition | Potency
COCCCNC(=O)C1CCN(c2nc(C)cc(C)n2)CC1 | -9.82% (inactive) | –
COc1cc(OC)cc(-c2c(C#Cc3ccsc3)c3cc(-c4ccc(OC)c(OC)c4)ccc3n2C)c1 | -6.88% (inactive) | –
CC1CCCC(NC(=O)C2N(CCCN3CCCC3)C(=O)C3C(C(=O)Nc4ccc(Cl)cc4)C4C=CC32O4)C1C (stereo not given) | -8.64% (inactive) | –
O=C(Nc1cccc(C(F)(F)F)c1)/C(=C\c1ccco1)NC(=O)c1cccs1 | -4.02% (inactive) | –
Cc1cc(C(=O)Nc2ccccc2N2CCOCC2)c2ccccc2n1 | -9.38% (inactive) | –
CC1(C)CC(=O)C2=C(C1)Oc1ncn(CCCO)c(=N)c1C2c1ccccc1 (stereo not given) | -2.98% (inactive) | –
O=C(N/N=C/c1ccc(-c2ccc(Cl)c(C(=O)O)c2)o1)c1cc2c(ccc3ccccc32)o1 | – | 10 µM (active)
O=C(N/N=C/C=C/c1ccccc1)c1ccncc1 | -5.04% (inactive) | –
COc1ccc(CC(NC(C)=O)C(=O)NC2CCN(c3nc(C)cc(C)c3C#N)CC2)c(OC)c1 (stereo not given) | -12.1% (inactive) | –
COc1ccc2[nH]c(=O)c(CN(Cc3ccco3)Cc3nnnn3Cc3ccccc3)cc2c1 | 2.9% (inactive) | –
CCC(C)(C(=O)NC1CCCCC1)N(C(=O)C1CCC(=O)N1)c1ccccc1 (stereo not given) | -9.98% (inactive) | –
CCOC(=O)c1c(C)c(C(=O)O)n(C)c1C | -0.886% (inactive) | –
CC1(C)CC(=O)C2=C(C1)NCN(CCCN1CCOCC1)C2 | 1.43% (inactive) | –
O=C1S/C(=C\C=C\c2ccco2)C(=O)N1c1ccc(O)cc1 | – | 8.91 µM (active)
CCC(=O)c1ccc(OCC(=O)NC2CCN(Cc3ccccc3)CC2)cc1 | -5.4% (inactive) | –
CC(C)c1ccc(NC(=O)C(c2ccc3c(c2)OCO3)N2CCCCC2)cc1 (stereo not given) | -8.46% (inactive) | –
O=C(Nc1ccc2c(c1)OCO2)NC1(C(F)(F)F)Oc2ccccc2O1 | -7.72% (inactive) | –
COc1cc(/C=C/c2cc[n+](C)cc2)ccc1OCC(=O)Nc1ccc(Cl)c(Cl)c1 | -14.5% (inactive) | –
CCOC(=O)N1CCN(S(=O)(=O)c2ccc(C)cc2)C1c1ccc(OC)cc1 (stereo not given) | -18.1% (inactive) | –
O=C1c2ccccc2C(=O)N1CCC1=CCCCC1 | -8.94% (inactive) | –
